Test results as given in the supplement of paper PMC3334620.
Whole data set: some 33,000 sequences, median “E-score (-0.5 to 0.5)” near -0.036, cut for the highest 2% near 0.37. What follows is part of a selection rich in the highest values, with near analogues and random picks from the rest.

target: T1, Yer064c (UniProt P40041); assay: PBM E-score (8-mer binding enrichment) (E-score (-0.5 to 0.5)); higher = stronger / more preferred TF binding; details: protein concentration: 200 nM; construct: GST-full length
T1 sequence: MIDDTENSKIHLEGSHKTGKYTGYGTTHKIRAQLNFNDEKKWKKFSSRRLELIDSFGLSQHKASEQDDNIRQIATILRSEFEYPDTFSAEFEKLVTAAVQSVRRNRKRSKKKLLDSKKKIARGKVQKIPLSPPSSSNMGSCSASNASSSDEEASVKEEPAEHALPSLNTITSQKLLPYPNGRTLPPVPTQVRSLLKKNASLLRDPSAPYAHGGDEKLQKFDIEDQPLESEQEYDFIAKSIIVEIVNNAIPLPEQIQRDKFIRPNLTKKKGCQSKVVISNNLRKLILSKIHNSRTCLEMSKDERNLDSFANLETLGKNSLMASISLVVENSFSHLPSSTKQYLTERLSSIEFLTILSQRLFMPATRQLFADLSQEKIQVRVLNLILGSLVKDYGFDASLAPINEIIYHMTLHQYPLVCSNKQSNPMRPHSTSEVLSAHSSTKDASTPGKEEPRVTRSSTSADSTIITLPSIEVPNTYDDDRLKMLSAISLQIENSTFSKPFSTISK
How it was run: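 The E-score, a modified Wilcoxon-Mann-Whitney statistic, was computed by the Universal PBM Analysis Suite for every ungapped eight-base word pooled with its reverse complement. Scans behind it were normalised with masliner after bound GST-tagged yeast transcription factors were detected with fluorescent anti-GST. The proteins, at about 100-200 nM, had been applied to universal all-10-mer Agilent arrays made double-stranded by primer extension.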

Going from CCGTACAG to AAAATATA, the “PBM E-score” value rises from -0.123 to 0.102.

Going from ATAAGTCA to CTAAGTCA, the “PBM E-score” value rises from 0.438 to 0.449.

Compared with ATAAGTCG, CTAAGTAA is lower in “PBM E-score” value: 0.223 for the first, 0.204 for the second.

Compared with CTAAGTCC, GTAAGTAA is lower in “PBM E-score” value: 0.148 for the first, 0.0006 for the second.

Going from ATAAGTCC to GTAAGTGA, the “PBM E-score” value falls from 0.161 to 0.131.

First: GTAAGTCA
Second: CATCTCGG
The “PBM E-score” value of the first is higher: 0.448 for the first, 0.181 for the second.

Compared with AATCCAGC, AACCCATA is higher in “PBM E-score” value: -0.149 for the first, 0.111 for the second.

Going from GAAGCGGA to AAATCAGA, the “PBM E-score” value rises from -0.189 to 0.158.

Going from CAATCAGA to AAATCAGC, the “PBM E-score” value rises from 0.208 to 0.227.

Compared with GAATCAGA, GAATCAGC is higher in “PBM E-score” value: 0.402 for the first, 0.417 for the second.

Compared with CAATCAGC, CTTGCCGC is lower in “PBM E-score” value: 0.317 for the first, -0.264 for the second.

Compared with AGAGAACA, GCGAACGC is lower in “PBM E-score” value: -0.0209 for the first, -0.058 for the second.

Compared with TCGAATAA, CCGAATCA is higher in “PBM E-score” value: -0.00971 for the first, 0.348 for the second.

Compared with ACGAATCC, CCGAATCC is lower in “PBM E-score” value: 0.171 for the first, -0.186 for the second.

Going from ACGAATCA to TCGAATCA, the “PBM E-score” value falls from 0.404 to 0.369.

First: ACGAATCT
Second: GCGAATCA
The “PBM E-score” value of the first is lower: 0.123 for the first, 0.414 for the second.

First: GCGAATCC
Second: CTCACGCC
The “PBM E-score” value of the first is lower: -0.066 for the first, 0.172 for the second.

Compared with CGGGAATC, CGCCTCGC is lower in “PBM E-score” value: 0.0615 for the first, -0.087 for the second.

First: AATTCAAT
Second: AAATGCCC
The “PBM E-score” value of the first is higher: 0.0175 for the first, -0.188 for the second.

Compared with GAGACACA, AGGGCTGC is lower in “PBM E-score” value: 0.288 for the first, -0.346 for the second.

Compared with AACACACC, ATGCGGCG is lower in “PBM E-score” value: 0.0884 for the first, -0.174 for the second.

Going from CCCGCCCC to AACTAACC, the “PBM E-score” value rises from -0.223 to 0.0831.

First: CATTAATC
Second: TATTAACA
The “PBM E-score” value of the first is higher: 0.271 for the first, 0.0799 for the second.

Going from GATTAATC to CACTAACA, the “PBM E-score” value falls from 0.391 to 0.0977.

First: CACTAACC
Second: GATTAACA
The “PBM E-score” value of the first is lower: -0.153 for the first, 0.367 for the second.

First: GACTAACC
Second: TACTAACA
The “PBM E-score” value of the first is higher: 0.44 for the first, 0.0931 for the second.

Compared with GACTAACA, GATTAATA is lower in “PBM E-score” value: 0.449 for the first, 0.325 for the second.

Going from GATTAACC to GAGCAATC, the “PBM E-score” value falls from 0.294 to 0.146.

First: CATAGGGG
Second: TCCCCCGA
The “PBM E-score” value of the first is higher: -0.149 for the first, -0.176 for the second.

Compared with GCGGCGAA, CGATGAAA is higher in “PBM E-score” value: -0.17 for the first, 0.0671 for the second.

Going from ATTTTTCG to TGAGGAAA, the “PBM E-score” value falls from 0.00581 to -0.0935.

Going from GCCCTAGA to CGTACGCA, the “PBM E-score” value rises from -0.316 to -0.195.

Going from CCAGCACC to CCTAAAGA, the “PBM E-score” value rises from -0.231 to 0.0245.

Going from ACTGTGAT to GCTATGAC, the “PBM E-score” value rises from 0.165 to 0.307.

First: ACTGTGAA
Second: CCTATGAC
The “PBM E-score” value of the first is lower: 0.0208 for the first, 0.235 for the second.

Going from ACTGTGAC to ACTATGAC, the “PBM E-score” value falls from 0.397 to 0.372.

First: CCTTGGTA
Second: AAGTTCTG
The “PBM E-score” value of the first is lower: 0.00702 for the first, 0.0281 for the second.

Going from ATTAAGGA to AGTTGCCC, the “PBM E-score” value falls from 0.176 to 0.00742.

Compared with ACAAGTCC, ACTAATCC is higher in “PBM E-score” value: -0.047 for the first, 0.208 for the second.

Going from ACTAATCT to CCTAATCA, the “PBM E-score” value rises from 0.273 to 0.376.

Going from GCTAATCA to CCTAATCG, the “PBM E-score” value falls from 0.372 to 0.0953.

Compared with TCTAATCA, ACTAATCG is lower in “PBM E-score” value: 0.386 for the first, 0.226 for the second.

Going from TCTAATAA to CCTAATCC, the “PBM E-score” value falls from 0.115 to -0.33.

Compared with GCTAATCC, GCTAATTA is higher in “PBM E-score” value: -0.145 for the first, 0.0849 for the second.

First: ACTAATCA
Second: CTTAACCA
The “PBM E-score” value of the first is higher: 0.403 for the first, 0.197 for the second.

Going from ATTGGGAC to TCGTTCCA, the “PBM E-score” value falls from 0.0416 to -0.108.

Compared with ACCCTGTG, ACCCAGAT is lower in “PBM E-score” value: -0.0328 for the first, -0.0932 for the second.

Compared with CGAGGCTA, ACACTCGC is higher in “PBM E-score” value: -0.0432 for the first, 0.111 for the second.

Going from CGCGACAA to CCCGACTA, the “PBM E-score” value rises from 0.124 to 0.314.

First: GGCGACCA
Second: GGCGACGA
The “PBM E-score” value of the first is lower: -0.416 for the first, -0.226 for the second.

Going from CGCGACTA to AGCGACGC, the “PBM E-score” value falls from 0.397 to -0.273.

Going from AGCGACTC to CTCGACTA, the “PBM E-score” value falls from 0.412 to 0.299.

First: GGCGACTA
Second: AGCGACCC
The “PBM E-score” value of the first is higher: 0.402 for the first, -0.196 for the second.

First: ACCGACTC
Second: CCCGACTC
The “PBM E-score” value of the first is lower: 0.328 for the first, 0.389 for the second.

Going from TAATTCAA to TAGGGCCA, the “PBM E-score” value falls from 0.14 to -0.307.

Compared with GCCCCGGA, AGCTTGGC is higher in “PBM E-score” value: -0.22 for the first, -0.115 for the second.

Compared with ATAGAGAC, GCGACACC is lower in “PBM E-score” value: 0.0997 for the first, -0.173 for the second.

Compared with CCCTACGA, GTACAGGA is lower in “PBM E-score” value: 0.0187 for the first, -0.0544 for the second.

Compared with CACAGATA, ATGCCAGA is higher in “PBM E-score” value: -0.0649 for the first, -0.0495 for the second.

First: CGCGACTC
Second: CTCGACTC
The “PBM E-score” value of the first is higher: 0.438 for the first, 0.34 for the second.

Going from AGCGACCA to AGCGACTA, the “PBM E-score” value rises from -0.173 to 0.391.

Going from AGCGACTG to CGCGACCC, the “PBM E-score” value falls from 0.255 to -0.0841.

Going from CGCCCTTC to ACGACTCT, the “PBM E-score” value rises from -0.212 to 0.404.

Compared with GCGACTGA, ACGACTCA is higher in “PBM E-score” value: 0.31 for the first, 0.477 for the second.

Compared with ACTACTCA, GCGACTTA is lower in “PBM E-score” value: 0.344 for the first, 0.266 for the second.

First: ACGACTCC
Second: ACGACTGC
The “PBM E-score” value of the first is higher: 0.423 for the first, 0.19 for the second.

Compared with GCGACTCA, ACTACTCT is lower in “PBM E-score” value: 0.483 for the first, 0.239 for the second.

First: ACGACTTA
Second: ACGACGCC
The “PBM E-score” value of the first is higher: 0.276 for the first, -0.211 for the second.

Going from ACAACTCT to CCACTAGA, the “PBM E-score” value falls from 0.175 to -0.195.

Compared with AAAACGGT, TAGAAAGA is higher in “PBM E-score” value: -0.155 for the first, 0.113 for the second.

Going from AGTCTCAC to GCTGGTGA, the “PBM E-score” value falls from 0.337 to 0.0962.

First: CCATTACG
Second: CCGACTCG
The “PBM E-score” value of the first is lower: -0.038 for the first, 0.296 for the second.

Compared with CCGACTCC, ACGACTTG is lower in “PBM E-score” value: 0.339 for the first, 0.17 for the second.

First: GCGACCCC
Second: ACGACTCG
The “PBM E-score” value of the first is lower: -0.237 for the first, 0.394 for the second.

First: GCGACTCC
Second: GCCACTCC
The “PBM E-score” value of the first is higher: 0.39 for the first, -0.128 for the second.

Going from CCGACTGA to TCTACTCA, the “PBM E-score” value rises from 0.192 to 0.202.

First: TCGACTCA
Second: CCGACTCA
The “PBM E-score” value of the first is lower: 0.435 for the first, 0.441 for the second.

Compared with TCGACCCA, CGAGAATC is higher in “PBM E-score” value: 0.0521 for the first, 0.117 for the second.

First: GCGAGCCC
Second: GCAATACC
The “PBM E-score” value of the first is lower: -0.21 for the first, -0.127 for the second.

Compared with CCTGTGCA, AAAACAGG is higher in “PBM E-score” value: -0.146 for the first, -0.126 for the second.

First: TAATGGCA
Second: GCCAAAAA
The “PBM E-score” value of the first is lower: -0.172 for the first, 0.0564 for the second.

First: AGAGAGGG
Second: CATGATTA
The “PBM E-score” value of the first is lower: -0.162 for the first, 0.453 for the second.

First: ACTGATTC
Second: CCTGATGC
The “PBM E-score” value of the first is higher: 0.319 for the first, -0.0643 for the second.

Compared with CATGATGA, CATGATCC is lower in “PBM E-score” value: 0.261 for the first, 0.0741 for the second.

First: AATGATTC
Second: CATGATAA
The “PBM E-score” value of the first is higher: 0.464 for the first, 0.12 for the second.

Going from CATGATTC to CCTGATTC, the “PBM E-score” value falls from 0.457 to 0.399.
